Laboratory results reported in PubChem BioAssay (EPA / NIEHS).
Active and inactive are the calls of the source. How the source made its calls: active means hit-call score of the fitted dose curve at least 0.9, where 1 is the maximum; inactive means score below 0.9.

Experiments:
[1] = ATG_CRE_CIS: Attagene CIS-FACTORIAL HepG2 Assay for human cAMP Responsive Element (CRE) binding protein 3 (AID 2282926); details: HepG2 CRE cis-reporter, Attagene multiplexed mRNA; actives raise or lower the signal
Method in brief: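 Induced reporter mRNA from a CRE cis element, measured in HepG2 among many multiplexed units at 24 h. Detection used RT-PCR plus capillary electrophoresis of fluorescent fragments; DMSO served as negative control.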

[2] = biological target: CCAAT/enhancer-binding protein beta (Homo sapiens) (UniProt P17676); experiment: ATG_C_EBP_CIS: Attagene CIS-FACTORIAL HepG2 Assay for human CCAAT/Enhancer Binding Protein (C/EBP) beta (AID 2282927); details: HepG2 Attagene cis-factorial transcription factor reporter; actives raise or lower the signal
CCAAT/enhancer-binding protein beta (Homo sapiens), sequence (P17676 whole entry, looked up): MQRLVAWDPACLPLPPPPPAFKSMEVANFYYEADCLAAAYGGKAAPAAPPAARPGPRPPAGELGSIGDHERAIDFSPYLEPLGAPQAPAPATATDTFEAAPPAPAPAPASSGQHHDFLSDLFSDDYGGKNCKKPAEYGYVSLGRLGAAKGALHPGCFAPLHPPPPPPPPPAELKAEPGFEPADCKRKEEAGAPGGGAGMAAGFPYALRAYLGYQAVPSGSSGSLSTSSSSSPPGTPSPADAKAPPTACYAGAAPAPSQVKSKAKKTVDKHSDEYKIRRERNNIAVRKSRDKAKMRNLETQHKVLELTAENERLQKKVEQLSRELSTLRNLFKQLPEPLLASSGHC
Method in brief: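 Transiently transfected HepG2 (MRTU library, endogenous TF-driven promoters); 24 h dosing; total RNA → oligo(dT) RT → PCR → 6-FAM primer extension → HpaI digest → CE; fit bidirectionally vs DMSO.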

[3] = ATG_CMV_CIS: Attagene CIS-FACTORIAL HepG2 Assay for human CMV (Internal Marker) (AID 2282928); details: HepG2 CMV promoter reporter, transcription factor profiling; actives raise or lower the signal;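 further: endpoint acts as a background internal control marker rather than a target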
Method in brief: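 Reporter transcripts from transfected HepG2 cells are isolated after 24 h of chemical dosing, reverse-transcribed and amplified. Fragments labeled with 6-FAM are cut with HpaI and quantified by capillary electrophoresis; DMSO defines baseline.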

[4] = ATG_DR4_LXR_CIS: Attagene CIS-FACTORIAL HepG2 Assay for human Liver X Receptor (LXR), DR4 submotif (AID 2282929); details: HepG2 Attagene DR4 cis-reporter, mRNA transcription; actives raise or lower the signal
Method in brief: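 Measures endogenous transcription factor activity via a DR4-driven reporter transcript in human HepG2 cells. Compounds incubated 24 h; mRNA quantified by RT-PCR and capillary electrophoresis, analysed as gain or loss of signal versus DMSO.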

[5] = biological target: Aryl hydrocarbon receptor (Homo sapiens) (UniProt P35869); experiment: ATG_Ahr_CIS: Attagene CIS-FACTORIAL HepG2 Assay for human Aryl Hydrocarbon Receptor (Ahr) (AID 2282930); details: HepG2 AhR cis-factorial reporter transcription; actives raise or lower the signal
Aryl hydrocarbon receptor (Homo sapiens), sequence (P35869 whole entry, looked up): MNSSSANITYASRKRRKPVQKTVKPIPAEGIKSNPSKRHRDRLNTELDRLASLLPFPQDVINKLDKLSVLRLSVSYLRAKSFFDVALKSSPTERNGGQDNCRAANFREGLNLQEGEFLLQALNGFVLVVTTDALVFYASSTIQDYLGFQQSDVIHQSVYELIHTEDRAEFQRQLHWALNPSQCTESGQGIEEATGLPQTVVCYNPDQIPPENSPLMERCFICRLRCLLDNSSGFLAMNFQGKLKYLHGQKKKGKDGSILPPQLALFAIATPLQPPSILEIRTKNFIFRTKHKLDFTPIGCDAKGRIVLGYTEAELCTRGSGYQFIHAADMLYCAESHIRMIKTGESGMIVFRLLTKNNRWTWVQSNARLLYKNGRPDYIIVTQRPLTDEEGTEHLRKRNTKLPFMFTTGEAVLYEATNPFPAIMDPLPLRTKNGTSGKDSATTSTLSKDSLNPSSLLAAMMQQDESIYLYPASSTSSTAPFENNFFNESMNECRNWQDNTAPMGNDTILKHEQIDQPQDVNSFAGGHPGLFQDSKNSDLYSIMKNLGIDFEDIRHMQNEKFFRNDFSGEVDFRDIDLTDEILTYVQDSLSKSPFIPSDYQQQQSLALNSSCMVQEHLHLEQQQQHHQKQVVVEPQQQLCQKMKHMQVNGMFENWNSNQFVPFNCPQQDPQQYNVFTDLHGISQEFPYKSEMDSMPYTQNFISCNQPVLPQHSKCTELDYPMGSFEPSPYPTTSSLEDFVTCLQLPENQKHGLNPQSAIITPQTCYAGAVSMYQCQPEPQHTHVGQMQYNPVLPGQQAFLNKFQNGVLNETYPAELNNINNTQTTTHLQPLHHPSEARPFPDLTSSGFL
Method in brief: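 Read-out: reporter mRNA quantified by RT-PCR with fluorescent primer extension and capillary electrophoresis. Human HepG2 liver cells carried transfected cis-promoter reporter units and were exposed to chemical for 24 h; gain or loss fitted relative to DMSO.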

[6] = ATG_AP_1_CIS: Attagene CIS-FACTORIAL HepG2 Assay for human Activator Protein 1 (AP-1) (AID 2282931); details: HepG2 Attagene cis-factorial AP-1 reporter mRNA; actives raise or lower the signal
Method in brief: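 Bidirectional concentration-response fitting against DMSO controls. Underlying signal: reporter mRNA from cis-promoter constructs in transiently transfected HepG2, measured after 24 h by RT-PCR and capillary electrophoresis.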

[7] = ATG_BRE_CIS: Attagene CIS-FACTORIAL HepG2 Assay for human Bone Morphogenetic Protein (BMP) Response Element (BRE) (AID 2282933); details: HepG2 BMP response element reporter, Attagene transcription factor profiling; actives raise or lower the signal
Method in brief: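 Endogenous transcription factor activity at a BMP response element was monitored in transfected HepG2 cells 24 h after dosing. Fluorescent RT-PCR products were resolved by capillary electrophoresis, and activity was fitted in both directions versus DMSO.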

[8] = biological target: Retinoic acid receptor alpha (Homo sapiens) (UniProt P10276); experiment: ATG_DR5_RAR_CIS: Attagene CIS-FACTORIAL HepG2 Assay for human Retinoic Acid Receptor Alpha (RARE), DR5 submotif (AID 2282934); details: HepG2 Attagene cis-factorial RARE DR5 reporter, mRNA; actives raise or lower the signal;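 on AC50: reporter responds to endogenous RAR alpha beta and gamma in HepG2 not RARA alone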
Retinoic acid receptor alpha (Homo sapiens), sequence (P10276 whole entry, looked up): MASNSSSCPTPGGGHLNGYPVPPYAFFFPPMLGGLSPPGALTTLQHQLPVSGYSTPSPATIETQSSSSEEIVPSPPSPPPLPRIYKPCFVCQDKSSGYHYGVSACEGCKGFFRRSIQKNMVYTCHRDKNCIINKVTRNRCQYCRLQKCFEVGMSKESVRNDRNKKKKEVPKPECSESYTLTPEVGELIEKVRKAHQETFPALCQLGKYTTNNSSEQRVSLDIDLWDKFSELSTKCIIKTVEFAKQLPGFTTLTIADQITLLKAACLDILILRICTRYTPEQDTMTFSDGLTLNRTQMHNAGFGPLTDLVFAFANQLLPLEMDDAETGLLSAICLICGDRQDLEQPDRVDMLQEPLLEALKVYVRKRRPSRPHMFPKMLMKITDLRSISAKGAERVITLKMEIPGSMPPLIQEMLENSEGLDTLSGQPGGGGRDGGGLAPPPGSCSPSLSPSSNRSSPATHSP
Method in brief: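 Read-out: DR5-driven reporter transcript measured by RT-PCR, 6-FAM primer extension, HpaI digest and capillary electrophoresis. Human HepG2 liver cells carry transiently transfected cis-element reporter constructs; dosing lasts 24 h. Gain or loss of signal fitted against DMSO baseline.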

[9] = biological target: Transcription factor E2F1 (Homo sapiens) (UniProt Q01094); experiment: ATG_E2F_CIS: Attagene CIS-FACTORIAL HepG2 Assay for human E2F Transcription Factor 1 (AID 2282935); details: HepG2 Attagene cis-reporter, E2F reporter RNA transcripts; actives raise or lower the signal
Transcription factor E2F1 (Homo sapiens), sequence (Q01094 whole entry, looked up): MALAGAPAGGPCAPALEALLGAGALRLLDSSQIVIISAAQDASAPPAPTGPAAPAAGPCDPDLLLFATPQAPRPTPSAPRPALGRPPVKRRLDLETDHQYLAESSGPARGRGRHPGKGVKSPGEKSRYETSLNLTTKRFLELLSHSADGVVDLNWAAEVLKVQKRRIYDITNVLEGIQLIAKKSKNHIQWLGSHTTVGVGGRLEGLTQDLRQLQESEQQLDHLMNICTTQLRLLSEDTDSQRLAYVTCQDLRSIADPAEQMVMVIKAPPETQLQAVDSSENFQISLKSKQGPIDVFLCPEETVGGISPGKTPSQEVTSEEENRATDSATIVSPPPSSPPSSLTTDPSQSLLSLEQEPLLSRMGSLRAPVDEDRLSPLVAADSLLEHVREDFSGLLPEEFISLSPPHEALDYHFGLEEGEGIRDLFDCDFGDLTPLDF
Method in brief: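 Transient MRTU transfection of HepG2; 24 h compound exposure; RNA → oligo(dT) RT → PCR → FAM label → HpaI cut → CE fluorescence. Gain/loss of signal fit against DMSO.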

[10] = ATG_AP_2_CIS: Attagene CIS-FACTORIAL HepG2 Assay for human Activator Protein 2 (AP-2) (AID 2282932); details: HepG2 AP-2 cis-reporter, Attagene transcription factor profiling; actives raise or lower the signal
Method in brief: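 Read-out: fluorescent reporter mRNA via RT-PCR and capillary electrophoresis, 24 h post-dose in transiently transfected HepG2. Endogenous factors drive cis-promoter reporters; gain or loss of signal fitted bidirectionally against DMSO.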

SMILES | outcome [1] | outcome [2] | outcome [3] | outcome [4] | outcome [5] | outcome [6] | outcome [7] | outcome [8] | outcome [9] | AC50 [1] | AC50 [4] | outcome [10] | AC50 [8] | AC50 [5] | AC50 [6] | AC50 [7] | AC50 [2]
C[Si](C)(CCCN)O[Si](C)(C)CCCN | inactive | inactive | inactive | inactive | inactive | inactive | inactive | inactive | inactive |  |  |  |  |  |  |  | 
CCCCCC/C=C\CCCCCCCC(=O)O |  | inactive | inactive |  | inactive |  | inactive |  | inactive | 34.7 µM (active) | 27.3 µM (active) | inactive | 34.2 µM (active) |  |  |  | 
O=c1cc[nH]c(=S)[nH]1 | inactive | inactive | inactive | inactive | inactive | inactive | inactive | inactive | inactive |  |  |  |  |  |  |  | 
FC(F)=C(F)OC(F)(F)C(F)(F)C(F)(F)F | inactive | inactive | inactive | inactive | inactive | inactive | inactive | inactive | inactive |  |  |  |  |  |  |  | 
Cc1oncc1C(=O)Nc1ccc(C(F)(F)F)cc1 | inactive | inactive | inactive | inactive |  |  |  | inactive | inactive |  |  |  |  | 8.59 µM (active) | 100 µM (active) | 127 µM (active) | 
Cc1ccc(N)c([N+](=O)[O-])c1 | inactive | inactive | inactive | inactive | inactive |  | inactive | inactive | inactive |  |  | inactive |  |  |  |  | 
O=P(O)(O)Oc1ccccc1 | inactive | inactive | inactive | inactive | inactive |  | inactive | inactive | inactive |  |  | inactive |  |  |  |  | 
CCCCCCCCO[C@@H]1O[C@H](CO)[C@@H](O)[C@H](O)[C@H]1O | inactive | inactive | inactive | inactive | inactive |  | inactive | inactive |  |  |  | inactive |  |  |  |  | 
c1ccc(CNCc2ccccc2)cc1 | inactive | inactive | inactive | inactive | inactive | inactive | inactive | inactive | inactive |  |  |  |  |  |  |  | 
CO[Si](CCC1CCC2OC2C1)(OC)OC (stereo not given) | inactive | inactive | inactive | inactive | inactive |  | inactive | inactive | inactive |  |  | inactive |  |  |  |  | 
CC(=O)OC1C2(C)CCC(C2)C1(C)C (stereo not given) | inactive | inactive | inactive | inactive | inactive | inactive | inactive | inactive | inactive |  |  |  |  |  |  |  | 
CCCCCCCC/C=C\CCCCCCCC(=O)O | inactive | inactive | inactive |  | inactive |  | inactive |  | inactive |  | 48.7 µM (active) |  | 85.9 µM (active) |  | 137 µM (active) |  | 
CCC(CC)C(=O)O | inactive | inactive | inactive | inactive | inactive | inactive | inactive | inactive | inactive |  |  |  |  |  |  |  | 
CCC(C)C=O (stereo not given) | inactive | inactive | inactive | inactive | inactive |  | inactive | inactive | inactive |  |  | inactive |  |  |  |  | 
CC=CC(=O)N(CC)c1ccccc1C | inactive | inactive | inactive | inactive | inactive | inactive | inactive | inactive | inactive |  |  |  |  |  |  |  | 
CN(C)c1ccc(C(=N)c2ccc(N(C)C)cc2)cc1 |  |  | inactive |  |  | inactive |  |  | inactive | 0.399 µM (active) | 0.056 µM (active) |  | 7.38 µM (active) | 0.334 µM (active) |  | 7.22 µM (active) | 0.871 µM (active)
C=CC(=O)OCCOC1C2CCC1C1CC=CC12 (stereo not given) | inactive | inactive | inactive | inactive | inactive |  | inactive | inactive | inactive |  |  | inactive |  |  |  |  | 
CC(C)(Oc1ccc(C2CC2(Cl)Cl)cc1)C(=O)O (stereo not given) | inactive | inactive | inactive | inactive | inactive | inactive | inactive | inactive | inactive |  |  |  |  |  |  |  | 
CC(C)c1ccc(C=O)cc1 | inactive | inactive | inactive | inactive | inactive | inactive | inactive | inactive | inactive |  |  |  |  |  |  |  | 
CCCCCC/C=C/C=O | inactive | inactive | inactive | inactive | inactive |  | inactive | inactive | inactive |  |  | inactive |  |  |  |  | 
Cc1ccc([N+](=O)[O-])cc1S(=O)(=O)O | inactive | inactive | inactive | inactive | inactive | inactive | inactive | inactive | inactive |  |  |  |  |  |  |  | 
CC(=O)Oc1ccc(C)cc1 | inactive | inactive | inactive | inactive | inactive |  | inactive | inactive |  |  |  | inactive |  |  |  |  | 
C=CC(=O)NC(C)(C)CS(=O)(=O)O | inactive | inactive | inactive | inactive | inactive | inactive |  | inactive | inactive |  |  |  |  |  |  | 15.8 µM (active) | 
CCc1ccc2c(c1)C(=O)c1ccccc1C2=O | inactive | inactive | inactive | inactive |  |  | inactive | inactive | inactive |  |  | inactive |  | 5.39 µM (active) |  |  | 
C1=CCCC1 | inactive | inactive | inactive | inactive | inactive |  | inactive | inactive | inactive |  |  | inactive |  |  |  |  | 
COc1ccc(-c2coc3cc(O)ccc3c2=O)cc1 | inactive | inactive | inactive | inactive |  | inactive | inactive |  | inactive |  |  |  |  | 20 µM (active) |  |  | 
CCCOC(=O)CCCCC(=O)OCCC | inactive | inactive | inactive | inactive | inactive | inactive | inactive | inactive | inactive |  |  |  |  |  |  |  | 
